Test results taken from PubChem BioAssay (Tox21).
Results filed as inconclusive are left out. Calls of active or inactive are those of the source. Calls come from the whole dose curve; as a rule, active = well fitted cell-killing curve with a large enough effect in the repeat runs; inconclusive = weak or mixed curves, or effect the other way; inactive = no such curve, though single readings can be large or run the other way.

assay: qHTS assay to identify small molecule agonists of the vitamin D receptor (VDR) signaling pathway - cell viability counter screen (AID 743224); conditions: VDR-bla HEK293T viability, CellTiter-Glo luminescence, 16 h; series mostly up to 62.6 µM; note: nearly all actives have a fitted effect of over 50% in size
From the text: U.S. Tox21 Program National Center for Advancing Translational Sciences [NCATS] NIH Chemical Genomics Center [NCGC] U.S. Environmental Protection Agency [EPA] National Institutes of Environmental Health Sciences [NIEHS] National Toxicology Program [NTP] U.S. Food and Drug Administration [FDA] Tox21 Assay Overview: The vitamin D receptor (VDR), a member of nuclear hormone receptor superfamily, plays a critical role in calcium homeostasis and bone metabolism. It is also involved in cell differentiation and growth, and thrombogenicity. […] The cytotoxicity of the Tox21 compound library against the VDR-bla cell line was tested in parallel by measuring the cell viability using CellTiter-Glo assay (Promega, Madison, WI) in the same wells.
Tox21 Assay Protocol Summary: VDR-bla cells were dispensed at 2,000 cells/6 uL/well into black wall/clear-bottom 1536-well plates using a Multidrop Combi (Thermo Fisher Scientific, Waltham, MA) dispenser. After the assay plates were incubated at a 37C and 5% CO2 for 4 h, 23 nL of compounds dissolved in DMSO, positive controls or DMSO only was transferred to the assay plate by a Pintool station (Kalypsys, San Diego, CA). The plates were incubated at 37C and 5% CO2 for 16 h. After 1 uL of LiveBLAzerTM B/G FRET substrate was added using a Bioraptr Flying Reagent Dispenser (FRD) workstation (Beckman Coulter, Indianapolis, IN, USA), the plates were incubated at room temperature for 2 h, and fluorescence intensity was measured by an Envision plate reader (PerkinElmer, Shelton, CT). For cell viability readout that measures cytotoxicity, 3 ul/well of CellTiter-Glo reagent was added into the assay plates using a FRD. After 30 min incubation at room temperature, the luminescence intensity in the plates was measured using a ViewLux (PerkinElmer) plate reader.

| Compound | outcome |
| --- | --- |
| NCCc1ccn[nH]1 | inactive |
| C=CCOc1c(Br)cc(C(C)(C)c2cc(Br)c(OCC=C)c(Br)c2)cc1Br | inactive |
| C=CCOc1cc(Cl)ccc1C(=O)NCCN(CC)CC | inactive |
| Nc1ccc(S(=O)(=O)Nc2ccccn2)cc1 | inactive |
| CC(C)c1ccccc1O | inactive |
| O=C(O)c1c(Cl)ccc(Cl)c1Cl | inactive |
| CC(C)COC(=O)COc1ccc(Cl)cc1Cl | inactive |
| Nc1nc(=O)n([C@@H]2O[C@H](CO)[C@@H](O)[C@@H]2F)cc1I | inactive |
| CCCCCCCCCCCCCCCCCCN(C)C | inactive |
| CN[C@@H]1[C@H](O)[C@H](NC)[C@H]2O[C@@]3(O)C(=O)C[C@@H](C)O[C@H]3O[C@@H]2[C@H]1O | inactive |
| CCCCC[Si](OCC)(OCC)OCC | inactive |
| O=C1CC[C@H](C(=O)N2CCCCC2)N1 | inactive |
| CC1=CC[C@H](CC=O)C1(C)C | inactive |
| CC(C)(C)NCCO | inactive |
| CCCCOC(=O)C(C)OC(=O)CCC (stereo not given) | inactive |
| NS(=O)(=O)c1ccc(Cl)c(S(N)(=O)=O)c1 | inactive |
| CC(C)(C)c1ccc(C=O)cc1 | inactive |
| O=C1c2ccccc2-c2ccccc21 | inactive |
| CC(=O)OCCCc1ccccc1 | inactive |
| CC(=O)OC(C(=O)c1ccccc1)c1ccccc1 (stereo not given) | inactive |

| Compound | outcome |
| --- | --- |
| O=C(CN1CCN(Cc2ccc3c(c2)OCO3)CC1)N1c2ccccc2Sc2ccccc21 | inactive |
| COc1ccc(OC)c(NC(=O)CC(C)=O)c1 | inactive |
| O=C(O)/C=C/c1ccccc1 | inactive |
| C=CCOCC(O)CCl (stereo not given) | inactive |
| CC(=O)/C=C/c1ccco1 | inactive |
| Cc1nc2n(c(=O)c1CCN1CCC(C(=O)c3ccc(F)cc3)CC1)CCS2 | inactive |
| Nc1ccc(S(=O)(=O)NC(=O)c2ccccc2)cc1 | inactive |
| C=C(C)[C@@H]1CC[C@@H](C)C[C@@H]1O | inactive |
| CC(C)C(=O)Nc1cccc(C(F)(F)F)c1 | inactive |
| CCCCCC(=O)OCC | inactive |
| F[Si-2](F)(F)(F)(F)F | inactive |
| COC(=O)CCC(=O)O | inactive |
| NC(=O)C1(N2CCCCC2)CCN(CCCC(=O)c2ccc(F)cc2)CC1 | inactive |
| CC(=O)OCC(=O)[C@@]1(O)[C@H](OC(C)=O)C[C@H]2[C@@H]3CCC4=CC(=O)C=C[C@]4(C)[C@@]3(F)[C@@H](O)C[C@@]21C | inactive |
| CCCCCC1Nc2cc(C(F)(F)F)c(S(N)(=O)=O)cc2S(=O)(=O)N1 (stereo not given) | inactive |
| CO[Si](CCCS)(OC)OC | inactive |
| CC1=NN(c2ccc(S(=O)(=O)O)cc2)C(=O)C1N=Nc1ccccc1 (stereo not given) | inactive |
| COc1cc2c3cc1Oc1cc(ccc1O)C[C@@H]1c4c(cc(OC)c(O)c4Oc4ccc(cc4)C[C@@H]3N(C)CC2)CC[N+]1(C)C | inactive |
| CN=C(NC#N)NCCSCc1csc(N=C(N)N)n1 | inactive |
| CC(C)(c1ccc(Oc2ccc3c(c2)C(=O)OC3=O)cc1)c1ccc(Oc2ccc3c(c2)C(=O)OC3=O)cc1 | inactive |
